The source of these data is the supplement of paper PMC12632987.

Over roughly 4,500 sequences, “median log2 fold change of GCK-ALFA target abundance (FLAG IP / Myc IP barcode read proportion)” has its median near 0.078; the lowest 2% begin near -0.6. The entries come from a sample that favours the lowest values as a whole.

Sequences and labels used below:
B1: GBRAP_11_2857 (protein)
chain: KKEKLKEAAELARKAAEALEKLLKEGVDDKELQKKIEELLKKLLELVKEYGDPDLIKLAEIALENFQKAKKDPKNAEKYIKEALAAVRVLEGNLLLEIDE
B2: GBRAP_9_7127 (protein)
chain: KKELVEKLKEVVEEMIEDISKVVPEVTEEMKEEFLKKVEELEKEALEDESLTPEEIKEKFKELVEEIKEEVKKIVDEELKKLVEAIALTALEEIDEIVEE
B3: GBRAP_52_6037 (protein)
chain: MREKMREKAEEIVKLVLEGKLEEAEKLIRELVETLSEEELLLLGEELARIAREAPEEELDAILEAAFILADELIEGGYEEVLADEIEARVTRAAVERLER
B4: GBRAP_11_2679 (protein)
chain: KKEQLKKIAEIAKELAEAIEKLLKEGVDNEKLLKEIKKLLKELKELAEKYADEGLKTLAEIAAELFEEALANPENAEHYLELLLAAVRVLLANVEEEIDE
B5: GBRAP_52_6366 (protein)
chain: DLEEAVKLLREAVKAVLEGKEEEAEKILKEIVENFSEETILEAARRLAEELLEKSLEEAEAFLEAAIMLADILEEAGKSEVVGDEIEAIAARTLMEIRER
B6: GBRAP_11_2721 (protein)
chain: KAEKLKALAEKAEALAEKVEKLIKEGPKKEEIKKLAEEVEKLREEAKKIGASEDVLKTLDIAAENLKKAIEDPSNVEEHLKNAAAALRVAAGQLLLEAEE
B7: GBRAP_160_4055 (protein)
chain: AEEKERLIADVDAAEAAILAVIDEEGAEAAAVMADGEFGAIIMEAAELPTASDELVDALEAIRDALVAGLRANAAASPAELKALVRAAAAAAKEAIKKHY
B8: GBRAP_160_4135 (protein)
chain: SEELEKLIKEIKEIGEEALEMIEGETPENAKVIARVALGDIVMLVESNDAISEETEDEIGKIADEAEATLKANPDLTVEEIKALLKEATEKVVEIIEKEK
B9: GBRAP_52_6087 (protein)
chain: MEERLEKLAKEIAEAVAAGKRDEALALMEKAIKELSVEEIKKLFKLAAELVAKLGEEAEELFVDLLDEAEDLLIEAGISEEDALLIVGDAEAALAKAVAA
B10: GBRAP_52_6086 (protein)
chain: MEERLEALAREIAAAVAAGDREGALALIEEAIKELSVEEIRRLLRLAAERVAALGEDAHVLFVDLLDEAEDLMIKAGISEEDALLIVGDAEAALAKAVAA
B11: GBRAP_160_4202 (protein)
chain: EEKVKKIIEELKEETEEVIKLLDEVSVEEAAVFAEVEFGSVLMLAVELGIENDEILDVIDEAGDKIVKYLKENKDASVEELKKKIKEITEEAIKKIKELA
B12: GBRAP_39_5664 (protein)
chain: EEDEENELLFEYYLAKAEGYRIKEGISDEELIERGKELLKAIAKEHPEIKELVEELLKEVDKGDEDVGLAAAGIALDYLEGLPIEEIKEHLEKLLKYVKK
B13: GBRAP_184_5111 (protein)
chain: KLLEETIKANNKEELEKKLTEVVEKAVKEKADLLVIVEIPNLTPEMAEIIMDKVAKAKEAGIKNVLVEIVSDNLSDEVIDTIDKKAKEYGLTNVVLAMKE
B14: GBRAP_153_3948 (protein)
chain: SMESKEKLEKAKKLIEKIKKSEDPTEYIKELAKLLASMNLEERLEVAKEFNSLSEETVYKIFLTLATEEGFSVEELLELTTELNEEQQAAALKAIVEAQK
B15: GBRAP_39_5630 (protein)
chain: EEEEELELLESLAEADLAKREVETGLPAEELYAELLARAREAAADDPELLALIERLAALAEEHGPEARERLAAAMAAYLAGLPKEDIKRLLTALIEELEA
B16: GBRAP_48_5830 (protein)
chain: MKIDLEKLEALVKETVEEMKELYEEAKKEGLSDEDILKMIKAELGDLALELEEEGYTKAADYLLERENRDELAKKLLELFKEGKYEEAYEYLLKKLKEAE
B17: GBRAP_160_4617 (protein)
chain: SSKIEELKKFVKEEFEEAKEMIEGETPEQRAAIVDVTIGEIILEAEELEVVSDESLEKIDEIGDELVETILENPDLTEEEVKELIDEAEKKIIEIIEEDE
B18: GBRAP_160_4619 (protein)
chain: SEKVEELKKFVEEEFEETKEMIVGQTPEERAAIVDVTIGEIILEAEELEVVSDETLDEIDEIGDELVETILANPDLTDEEIKALIDEAREKIIALIEKDE
B19: GBRAP_53_6397 (protein)
chain: SAATIAALLAELRALIAEVDADPTLDPEEVAARAGELLRAAVAAGAPAAELTALARELAAAVAARGLGVEVGTRLAATAAAAGAEEVAAVFTEAAVEDLE
B20: GBRAP_26_5497 (protein)
chain: FLEEILEELRREIKEILKDESPELQAAVIATAEDLLLEADEEIEENAEDEEKIKEAIEKAVEEMRKELERFGLSEEKIEKIVEALRRALEKVAERIKEEA
B21: GBRAP_52_5995 (protein)
chain: SAARIEAVAREIVALVLAGDREGARALIRKAFRELSDEEIVEMVRLATRLLMEDPRATDEDIRTFIDLVLDTAEEEGLDEETIADIIGAIATAIKEAELK
B22: GBRAP_125_3094 (protein)
chain: EEEALLAALRRLALALGFSEEEAEELAELAARSSLRQTLYALFAAEGYEELADLVEKLTEEQAREALLRLAAWLDAHPDASREEVVARAREIAEELLAAA
B23: GBRAP_160_4419 (protein)
chain: DELIEEVDELLDETEELVVELVEEGKREEAIAALRVGAGEILLLLDEDESVSEETEEKVDKILDETIKKFEENKDASPEEVRELLDKAREEILAVLKEGS
B24: GBRAP_137_3646 (protein)
chain: PNVTITKETIDDLVEINIEFDDPEKAEEAAELIRDVAHEHGALAVSIEINEDGTLEATIWVPKDKAQALIDALVTRLRTELGANVTVIDKDTGETTVVKA
B25: GBRAP_137_3669 (protein)
chain: MIEAEIELENGLAFARITVEGSKEELERAAEIAEDIAGEIPNLAVSVELSEDGTLVIDVFGTKEDVLKFLKELAKRLNKTVKVKTKNLETGEEKEEVIEP
B26: GBRAP_125_3101 (protein)
chain: MEEELLEALKRFALALGFSEEDAEEAAELAKKFSLKQTLIALLLAEGEEELAELVEKLTEEEAKEVLLKLDEYLKKNPNASKEEVLKKFKELVEEALKAS
B27: GBRAP_125_3102 (protein)
chain: EEEELLEALRRLALALGFSEEEAEEAARLAREFSLRQTLIALLLAEGEEELAELVEKLTEEQAKEVLRRLAEYLEAHPDATREEVVAKLRELVEEALAAA
B28: GBRAP_125_3103 (protein)
chain: EEEELLEALKALALALGFSEEDAEEAAELARRFSLKNTLIAILLAEGEEELAELVEKLTEEQAKEVLKKLAEWLKENPNASKEEVIKKLKELVEEALKKA
B29: GBRAP_125_3104 (protein)
chain: SEEELLEDLKALALALGFSEEDAEEAARLAAEFSLKNTLIAILLAEGEEELAELVEKLTEEQAKEVLKKLAEYLKKHPNATKEEVIEKFKELVEEALAKS

For this experiment, the target named is GABARAP, O95166. The experiment in a line: median log2 fold change of GCK-ALFA target abundance (FLAG IP / Myc IP barcode read proportion) (log2 ratio); each designed protein is fused to an ALFA-tag nanobody in HEK293 cells to bring the named protein to FLAG-tagged glucokinase (GCK); Myc marks an untargeted standard; higher = target protein stabilised (more abundant). The following applies: target protein: 3xFLAG-MCP-GCK-ALFA reporter; HEK293 landing pad (RPLP). The gist of the method: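 Sequencing of reverse-transcribed, amplified circular RNA barcodes from anti-FLAG and anti-Myc immunoprecipitates provided the readout for an ALFA-nanobody-fused binder library recombined into HEK293 landing-pad cells. Those cells were induced with 2 μg mL^−1 doxycycline, transfected with a plasmid expressing a FLAG-tagged target and a Myc-tagged standard, and lysed after 48 h. Target abundance is the per-binder median log2 ratio of FLAG to Myc barcode read proportions. Only barcodes at a proportion of ≥10^−7 in both replicates and binders with ≥3 barcodes per replicate were kept, with a 10^−6 pseudocount added before the two replicates were pooled.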
Chain of GABARAP, O95166 (O95166 whole entry, the tested form may be a part): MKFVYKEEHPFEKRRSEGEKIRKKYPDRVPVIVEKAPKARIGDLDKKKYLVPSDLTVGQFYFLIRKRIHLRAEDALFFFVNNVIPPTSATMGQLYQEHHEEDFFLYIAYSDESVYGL
As to B1, the “median log2 fold change” value came out at 0.0648. For the molecule B2, the “median log2 fold change” value turned out to be 0.275.

On to B3, for which the “median log2 fold change” value is -0.655.

For B4, the “median log2 fold change” value is -0.169. The value for B5 was -0.214.

Consider B6, for which the “median log2 fold change” value was 0.0939. The value for B7 was 0.183; that for B8 was -0.387; that for B9 was -0.234.

For B10, the “median log2 fold change” value is -0.626. For the molecule B11, the “median log2 fold change” value is -0.374. The value for B12 was 0.132; that for B13 was 0.326; that for B14 was 0.294. The value for B15 was 0.159; that for B16 was 0.224. The value for B17 was -0.294. Regarding B18, the “median log2 fold change” value was -0.678.

Turning to B19, the “median log2 fold change” value was found to be 0.226. Then B20, with 0.312; and B21, with -0.964. The value for B22 was 0.075. On to B23, for which the “median log2 fold change” value is -0.0618. As to B24, the “median log2 fold change” value was -0.0128. Consider B25, for which the “median log2 fold change” value worked out at 0.0022. Then B26, with -0.382. The value for B27 was -0.364; that for B28 was -1.16. Then B29, with -0.801.
